Experimental findings from PubChem BioAssay (EPA / NIEHS) are described below.

Active and inactive are the calls of the source. Rule for the calls: active = hit-call score of the fitted dose curve at least 0.9, where 1 is the maximum; inactive = score below 0.9.

What all share (details): mRNA level, 48 h; actives raise or lower the signal
Read-out in one test: CYP4A11 (gene 1579)
As to the kind of experiment: LTEA_HepaRG_CYP4A11: Life Technologies and Expression Analysis (LTEA) Assay for CYP4A11 using HepaRG (AID 2283486). The procedure, abridged:
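Differentiated HepaRG cells, 48 h after plating, exposed in duplicate for 48 h to 8 half-log concentrations up to 100 uM in 0.5% DMSO in serum-free induction medium. CYP4A11 mRNA measured by TaqMan qRT-PCR, normalized to ACTB, GAPDH and POLR2A.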

Read-out in test [1]: Cytochrome P450 3A4 (Homo sapiens) (UniProt P08684)
The test is described as follows: LTEA_HepaRG_CYP3A4: Life Technologies and Expression Analysis (LTEA) Assay for CYP3A4 using HepaRG (AID 2283487). Summed up: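 Differentiated HepaRG cells, plated 48 h, then dosed 48 h in serum-free induction medium with 0.5% DMSO, 8 half-log concentrations up to 100 uM, duplicate. CYP3A4 mRNA by qRT-PCR, normalized to ACTB/GAPDH/POLR2A; bidirectional fit versus DMSO.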

Read-out in test [2]: DNA damage-inducible transcript 3 (DDIT3), DDIT3 (gene 1649)
As to the kind of experiment: LTEA_HepaRG_DDIT3: Life Technologies and Expression Analysis (LTEA) Assay for DNA damage-inducible transcript 3 (DDIT3) using HepaRG (AID 2283488). The procedure, abridged: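 DDIT3 transcript was quantified by qRT-PCR with ACTB/GAPDH/POLR2A normalization after 48 h chemical treatment of differentiated HepaRG cells in 0.5% DMSO. Dosing was eight-point, half-log, top 100 uM, duplicate wells. Curves fitted bidirectionally versus DMSO.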

Read-out in test [3]: Pro-epidermal growth factor (Homo sapiens) (UniProt P01133)
As to the kind of experiment: LTEA_HepaRG_EGF: Life Technologies and Expression Analysis (LTEA) Assay for Epidermal growth factor (EGF) using HepaRG (AID 2283489). Summed up:
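HepaRG cells (~100,000/well, 48 h pre-culture) exposed in duplicate for 48 h in serum-free induction medium to 8 half-log concentrations up to 100 uM in 0.5% DMSO. EGF mRNA by qRT-PCR, normalized to ACTB/GAPDH/POLR2A; bidirectional fit versus DMSO.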

Read-out in test [4]: Early growth response protein 1 (EGR1) transcription factor, EGR1 (gene 1958)
The test is described as follows: LTEA_HepaRG_EGR1: Life Technologies and Expression Analysis (LTEA) Assay for Early growth response protein 1 (EGR1) transcription factor using HepaRG (AID 2283490). The procedure, abridged: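 EGR1 transcript levels quantified by qRT-PCR (Fluidigm arrays) against three housekeeping genes after 48 h chemical exposure of HepaRG cells. Eight-point half-log series topping at 100 uM, 0.5% DMSO vehicle, analyzed for gain or loss.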

Read-out in test [5]: Ezrin (EZR), EZR (gene 7430)
As to the kind of experiment: LTEA_HepaRG_EZR: Life Technologies and Expression Analysis (LTEA) Assay for Ezrin (EZR) using HepaRG (AID 2283491). The procedure, abridged:
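EZR transcript levels came from Fluidigm qRT-PCR and were normalized to three housekeeping genes after 48 h chemical exposure of HepaRG cells. Dosing used an 8-point half-log series with a 100 uM top concentration in 0.5% DMSO, tested in duplicate; both directions were fitted versus vehicle.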

Read-out in test [6]: Cytochrome P450 3A7 (Homo sapiens) (UniProt P24462)
The test is described as follows: LTEA_HepaRG_CYP3A7: Life Technologies and Expression Analysis (LTEA) Assay for CYP3A7 using HepaRG (AID 2283492). Summed up: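 Differentiated HepaRG cells in serum-free induction medium exposed 48 h in duplicate to 8-point half-log series from 100 uM top in 0.5% DMSO. CYP3A7 mRNA by qRT-PCR, normalized to ACTB/GAPDH/POLR2A, bidirectional fit versus DMSO.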

Read-out in the next test: CYP3A5 (gene 1577)
The test is described as follows: LTEA_HepaRG_CYP3A5: Life Technologies and Expression Analysis (LTEA) Assay for CYP3A5 using HepaRG (AID 2283493). The procedure, abridged:
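mRNA levels were quantified by qRT-PCR on Fluidigm arrays and normalized to three housekeeping genes. Differentiated HepaRG cells received 48 h exposure (top 100 uM, half-log steps, 0.5% DMSO vehicle, duplicate); bidirectional fitting versus DMSO.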

Read-out in test [7]: Fatty Acid-Binding Protein 1 (FABP1), FABP1 (gene 2168)
The test is described as follows: LTEA_HepaRG_FABP1: Life Technologies and Expression Analysis (LTEA) Assay for Fatty Acid-Binding Protein 1 (FABP1) using HepaRG (AID 2283494). Summed up: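 FABP1 expression by TaqMan qRT-PCR, normalised to three housekeeping genes, in HepaRG cells after 48 h chemical treatment. Eight-point half-log series topping at 100 uM in 0.5% DMSO, duplicates; gain or loss fitted relative to vehicle.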

Chain of Cytochrome P450 3A4 (Homo sapiens) (P08684 whole entry, looked up): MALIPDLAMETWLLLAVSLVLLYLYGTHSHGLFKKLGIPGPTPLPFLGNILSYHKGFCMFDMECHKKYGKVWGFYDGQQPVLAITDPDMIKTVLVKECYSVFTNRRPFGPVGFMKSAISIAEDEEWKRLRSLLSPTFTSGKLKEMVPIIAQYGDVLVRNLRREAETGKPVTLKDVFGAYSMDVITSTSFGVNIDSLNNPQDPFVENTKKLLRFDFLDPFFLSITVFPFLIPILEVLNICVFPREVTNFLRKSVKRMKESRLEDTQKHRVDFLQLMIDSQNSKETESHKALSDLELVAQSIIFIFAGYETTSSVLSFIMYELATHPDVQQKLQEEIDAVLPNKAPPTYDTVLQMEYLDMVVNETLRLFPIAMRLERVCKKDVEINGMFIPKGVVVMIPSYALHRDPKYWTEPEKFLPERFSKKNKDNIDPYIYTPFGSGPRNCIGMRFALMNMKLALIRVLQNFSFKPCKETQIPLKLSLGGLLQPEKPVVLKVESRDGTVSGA
Chain of Cytochrome P450 3A7 (Homo sapiens) (P24462 whole entry, looked up): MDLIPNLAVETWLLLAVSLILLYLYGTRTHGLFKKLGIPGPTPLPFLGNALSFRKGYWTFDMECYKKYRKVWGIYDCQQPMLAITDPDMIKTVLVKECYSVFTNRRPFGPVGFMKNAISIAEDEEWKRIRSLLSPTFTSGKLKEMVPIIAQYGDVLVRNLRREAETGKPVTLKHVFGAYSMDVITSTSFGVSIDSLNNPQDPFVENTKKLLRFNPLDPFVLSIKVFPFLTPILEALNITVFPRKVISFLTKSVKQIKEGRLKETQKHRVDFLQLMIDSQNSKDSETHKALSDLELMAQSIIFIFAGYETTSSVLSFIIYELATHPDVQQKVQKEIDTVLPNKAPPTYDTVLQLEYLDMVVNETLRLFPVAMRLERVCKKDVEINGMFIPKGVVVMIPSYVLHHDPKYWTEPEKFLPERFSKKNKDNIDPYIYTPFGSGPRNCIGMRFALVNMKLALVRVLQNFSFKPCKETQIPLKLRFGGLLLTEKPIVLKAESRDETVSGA

The term AC50 denotes the concentration at which the activity in the assay is half-maximal. Consider `O=c1[nH]cc(F)c(=O)[nH]1`, for which the AC50 in the test with CYP4A11 (gene 1579) was 51 µM (active); in test [4], 70.9 µM (active). In addition, the molecule was called inactive (in [1]; in test [2]; in test [3]; in [5]; in test [6]; in the test with CYP3A5 (gene 1577)).

`CC1=C(/C=C/C(C)=C/C=C/C(C)=C/CO)C(C)(C)CCC1`: the AC50 with CYP4A11 (gene 1579) is 15.5 µM (active); in test [1], 23.6 µM (active); in [3], 52.2 µM (active); in test [7] it was 26.3 µM (active). For the same molecule, the molecule was called inactive (in test [2]; in test [4]; in [5]; in [6]; in the test with CYP3A5 (gene 1577)).

With `CC(=O)OCCOCCOCCOC(C)=O`, the call (with CYP4A11 (gene 1579); in test [1]; in test [2]; in test [3]; in [4]; in test [5]) was inactive. Moreover, the outcome (in test [6]; in the test with CYP3A5 (gene 1577); in test [7]) was inactive.

Consider `COc1ccc(S(=O)(=O)N2C(=O)[C@@](c3ccccc3OC)(N3C[C@H](O)C[C@H]3C(=O)N(C)C)c3cc(Cl)ccc32)c(OC)c1`, for which the AC50 in the test with CYP4A11 (gene 1579) is 26.6 µM (active); in [1] it was 32.9 µM (active); in test [2], 73.8 µM (active); in [4], 81.1 µM (active); in test [5], 11.5 µM (active); in [6] it was 30.4 µM (active). In the test with CYP3A5 (gene 1577), the AC50 is 13.2 µM (active). Further, the result in test [3] was inactive.

Turning to `NS(=O)(=O)c1cc2c(cc1Cl)NCNS2(=O)=O`, the call (with CYP4A11 (gene 1579); in test [1]; in test [2]; in [3]; in test [4]; in test [5]) was inactive. In addition, the outcome (in test [6]; with CYP3A5 (gene 1577); in [7]) was inactive.

Take `COc1ccc2c(c1)c(CC(=O)O)c(C)n2C(=O)c1ccc(Cl)cc1`: the result (with CYP4A11 (gene 1579); in [1]; in test [2]; in [3]; in [4]; in test [5]) was inactive. Further, the result (in test [6]; in the test with CYP3A5 (gene 1577)) was inactive.

With `CNC(=O)[C@H]1O[C@@H](n2cnc3c(NCc4cc(Cl)ccc4OCc4cc(C)no4)ncnc32)[C@H](O)[C@@H]1N`, the molecule was called inactive (in the test with CYP4A11 (gene 1579); in test [1]; in test [2]; in test [3]; in [4]; in test [5]). Besides, the molecule was called inactive (in [6]; with CYP3A5 (gene 1577)).

Turning to `C=CCOC(=O)c1ccccc1C(=O)OCC=C`, the molecule was classed as inactive (in the test with CYP4A11 (gene 1579); in test [1]; in test [2]; in test [3]; in [4]; in test [5]). The outcome (in test [6]; with CYP3A5 (gene 1577); in test [7]) was inactive.

In the case of `CCCCCCCC=O`, the molecule was classed as inactive (with CYP4A11 (gene 1579); in test [1]; in [3]; in test [4]; in [5]; in [6]). For the same molecule, the outcome (with CYP3A5 (gene 1577); in test [7]) was inactive. Further, in test [2], the AC50 is 9.92 µM (active).

Turning to `Cc1ccc(C(C)C)c(O)c1`, the result (with CYP4A11 (gene 1579); in [1]; in test [2]; in test [3]; in test [4]; in test [5]) was inactive. Besides, the call (in test [6]; with CYP3A5 (gene 1577)) was inactive.

For `CC(=O)Oc1ccccc1C(=O)O`, the result (with CYP4A11 (gene 1579); in test [1]; in test [2]; in [3]; in test [4]; in [5]) was inactive. Further, the molecule was classed as inactive (in [6]; in the test with CYP3A5 (gene 1577)).

As to `COC(=O)c1ccc(O)cc1`, the result (with CYP4A11 (gene 1579); in [1]; in test [2]; in [3]; in test [4]; in [5]) was inactive. Further, the result (in test [6]; in the test with CYP3A5 (gene 1577)) was inactive.

Turning to `CCCCOC(=O)CCCCCCCCC(=O)OCCCC`, the molecule was called inactive (with CYP4A11 (gene 1579); in test [1]; in [2]; in test [3]; in test [4]; in test [5]). The outcome (in test [6]; with CYP3A5 (gene 1577)) was inactive.

`Nc1nc(N)c2nc(CNc3ccc(C(=O)N[C@@H](CCC(=O)O)C(=O)O)cc3)cnc2n1`: the molecule was called inactive (in the test with CYP4A11 (gene 1579); in test [1]; in test [2]; in test [3]; in [5]; in test [6]). Also, in test [7], the molecule was called inactive. Moreover, the AC50 in [4] was 0.102 µM (active); in the test with CYP3A5 (gene 1577), 0.0852 µM (active).

Turning to `Oc1ccc2c(c1)OC[C@@H](N1CCC(O)(c3ccc(F)cc3)CC1)[C@H]2O`, the outcome (with CYP4A11 (gene 1579); in test [1]; in test [2]; in test [3]; in test [4]; in [5]) was inactive. Further, the outcome (in test [6]; in the test with CYP3A5 (gene 1577)) was inactive.

Regarding `Clc1cc(Cl)c(Cl)cc1Cl`, the result (with CYP4A11 (gene 1579); in [1]; in test [2]; in test [3]; in [4]; in [5]) was inactive. Besides, the molecule was classed as inactive (in test [6]; in the test with CYP3A5 (gene 1577)).

Regarding `C=CCc1ccc(O)c(OC)c1`, the molecule was classed as inactive (in the test with CYP4A11 (gene 1579); in test [1]; in test [2]; in test [3]; in test [4]; in [5]). For the same molecule, the result (in test [6]; with CYP3A5 (gene 1577)) was inactive.

Consider `CCCCCCCCCCCC(=O)OC`, for which the molecule was called inactive (with CYP4A11 (gene 1579); in [1]; in test [2]; in [3]; in test [4]; in test [5]). Also, the call (in test [6]; with CYP3A5 (gene 1577)) was inactive.

For the molecule `CCCCCCCCCCCCCO`, the molecule was classed as inactive (in the test with CYP4A11 (gene 1579); in test [1]; in test [2]; in test [3]; in [4]; in test [5]). The outcome (in test [6]; with CYP3A5 (gene 1577); in [7]) was inactive.

On to `Cc1ccc2ncccc2c1`, for which the result (with CYP4A11 (gene 1579); in [1]; in test [2]; in [3]; in [4]; in test [5]) was inactive. The result (in [6]; with CYP3A5 (gene 1577)) was inactive.

As for `CCCCCCCCCCO`, the result (with CYP4A11 (gene 1579); in [1]; in test [2]; in test [3]; in [4]; in test [5]) was inactive. Besides, the call (in [6]; with CYP3A5 (gene 1577)) was inactive.

For `CCc1c(C(=O)NN2CCCCC2)nn(-c2ccc(Cl)cc2Cl)c1-c1ccc(Br)cc1`, the concentration at half-maximal activity (AC50) was 15.9 µM (active) with CYP4A11 (gene 1579); 31.7 µM (active) in test [1]; 32.5 µM (active) in test [2]; 12.2 µM (active) in test [4]; 23.1 µM (active) in [6]; 50 µM (active) with CYP3A5 (gene 1577). For the same molecule, the AC50 in test [7] is 36.2 µM (active). Moreover, the result in test [3] and in [5] was inactive.

`CCCCCCOCCO`: the result (with CYP4A11 (gene 1579); in test [1]; in test [2]; in test [3]; in [4]; in test [5]) was inactive. For the same molecule, the call (in [6]; with CYP3A5 (gene 1577)) was inactive.
